The source of these data is PubChem BioAssay (NCI).

The structures appear in SMILES notation. About 83,000 compounds went through this panel and 20% of them were active in at least one assay; those are over-represented in the sample as a whole.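 Single-concentration screen, 48 h exposure, 96-well plates. Endpoint: percent growth. Below 10 = active.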 Active and inactive are the calls of the source.

This assay has as its system HL-60(TB) leukemia. In words: NCI-60 one-dose screen, 48 h (100 = growth as untreated, 0 = no growth, -100 = all killed). As to conditions: 10 µM unless noted.
As to `CSc1nc(-c2ccc(F)cc2)c(C#N)c(N2CCOCC2)n1`, the growth was 79.6% (inactive).
Take `Cc1ccc(-c2nc3c(N=Nc4ccc(S(N)(=O)=O)cc4)c(N)nn3c(N)c2C#N)cc1`: the growth is 2.71% (active).
Under `CCN(CC)CCC(CNc1ccnc2cc(Cl)ccc12)c1ccc(Cl)cc1` (stereo not given) stands -53.9% (active); under `CN(C)CCOc1ccc(/C(=C(/CCCl)c2ccccc2)c2ccccc2)cc1`, -33% (active).
Under `Cc1ccc(S(=O)(=O)Oc2ccc3sc4c(CO)ccc(NCCN(C)C)c4c(=O)c3c2)cc1` stands -51.1% [100 µM] (active); under `CCc1ccc(-c2nnc(COc3ccc(-c4nc5ccccc5[nH]4)cc3OC)o2)cc1`, 78.4% (inactive).
Turning to `CCN1C(=O)N(CC)C2C1NN=c1s/c(=C\c3ccc([N+](=O)[O-])cc3)c(=O)n12` (stereo not given), the growth was -37.9% (active).
Consider `O=C(C[C@@]1(O)C(=O)Nc2c(Cl)ccc(Cl)c21)c1ccc(C2CC2)cc1`, for which the growth is -17.8% (active).
Under `Nc1ccc2c(c1)Cc1cc(N)c(N)cc1-2` stands 78.1% (inactive).
As to `COc1ccc2c(c1)C(=O)/C(=C/c1ccc(OCC(=O)c3ccc(Cl)cc3)cc1)O2`, the growth was 70.2% (inactive).
Regarding `COC(=O)C1=C(C(=O)ON)C2C=CC1(C(Cc1ccccc1)Nc1ccccc1)O2` (stereo not given), the growth is 18.9% (inactive).
Consider `COc1ccc(C(=O)c2cc3c(N)c(C(=O)Nc4ccccc4)sc3nc2C)cc1`, for which the growth is -46% (active).
On to `COc1ccc2oc3c(ccc[n+]3C)c(=O)c2c1`, for which the growth is 109% (inactive).
For the compound `Oc1c(Cl)cc(Oc2cc(Cl)c(O)c(CN3CCOCC3)c2)cc1CN1CCOCC1`, the growth was 86.7% (inactive).
Regarding `CCN1C(=O)N(CC)C2Nn3c(s/c(=C4\C(=O)N(C(C)C)c5ccccc54)c3=O)=NC21` (stereo not given), the growth was 6.28% (active).
In the case of `Cc1ccc(NC2=CC(=O)C(=O)c3ccccc32)cc1`, the growth is 18.4% (inactive).
Turning to `CSc1nc(N)n2nccc2n1`, the growth was 106% (inactive).
Under `C=C1C(=O)O[C@H]2[C@H]1CC/C(COC(=O)/C=C/c1c[nH]c3ccccc13)=C\CC[C@@]1(C)O[C@@H]21` stands -18.7% (active); under `COc1cccc2c1n([O-])c1cccc(OC)c1[n+]2=O`, 10.3% (inactive); under `BrCCCc1n(Cc2ccc3ccccc3c2)c2ccccc2[n+]1Cc1ccc2ccccc2c1`, -54.9% (active).
Turning to `CCN(CC)CCNc1ccc(CO)c2sc3ccccc3c(=O)c12`, the growth is 60.8% (inactive).
As to `CC(C)NC(=O)OCc1c(COC(=O)NC(C)C)c(-c2ccc(Cl)cc2)n2c1CCC2`, the growth was 43.9% (inactive).
Turning to `COC(=O)[C@H](Cc1cn(C)cn1)NC(=O)[C@H](Cc1ccccc1)NC(=O)Nc1cc(C(F)(F)F)cc(C(F)(F)F)c1`, the growth was -67.9% [100 µM] (active).
For `CCOC(=O)CCC(NC(=O)c1ccc(N)cc1)C(=O)OCC` (stereo not given), the growth is 102% (inactive).
As for `CC1=NC(=S)NC(c2ccccc2)/C1=C1/CC(c2ccccc2O)NN1` (stereo not given), the growth is 97.2% (inactive).
As to `CCOC(=O)C(=Cc1ccc(C#N)cc1)C(=O)OCC`, the growth was -33.2% (active).
`COc1ccc(-n2cnc3cc(C(=O)N4CCCCC4)ccc32)cc1`: the growth is 105% (inactive).
Under `CCCCn1c(Cc2ccc(OC)cc2)nc2cc(OC)c(OC)cc2c1=O` stands 79.3% (inactive); under `CN1CCN(c2nc(NCCNc3ccnc4cc(Cl)ccc34)c3ccccc3n2)CC1`, -63.3% (active).
On to `O=C(NN=C1CCCCC1)C(=O)NN=C1CCCCC1`, for which the growth is 81.5% (inactive).
Under `O=C1OC(c2ccccc2)(c2ccccc2)c2ccsc21` stands 86.6% (inactive).
Under `O=c1c2c(=NCCN3CCCC3)cc3c(=O)n(CCCN4CCOCC4)c(=O)c4ccc(c(O)n1CCCN1CCOCC1)c2c4-3` stands -34.7% (active).
In the case of `CCOC(=O)CNC(=O)C1(NC(=O)CNC(=O)OCc2ccccc2)CCCC1`, the growth was 87.5% (inactive).
Under `CCN(CC)CCOc1ccc(Cl)c(C)c1` stands 113% (inactive); under `COC1(OC)C2(Cl)C(Cl)=C(Cl)C1(Cl)C1COCC12` (stereo not given), 82.9% (inactive).
With `CCCCCCCCc1cc(Cl)c(O)c(Cl)c1`, the growth was 101% (inactive).
Under `CCCc1cc2cc(-n3nc(C)c4c3CC(C)(C)CC4=O)cc(NC3CCSCC3)c2c(=O)[nH]1` stands 49.4% (inactive).
In the case of `O=C(Nc1cnc(Nc2ccc(N3CCOCC3)nc2)nc1Oc1ccc(C(F)(F)F)cc1)c1ccncc1`, the growth was 98.6% (inactive).
With `CCOC(=O)c1cnc2sc(-c3ccc(OC)cc3)nc2c1Cl`, the growth is 93.8% (inactive).
`CCCCc1n(Cc2ccc3ccccc3n2)cc[n+]1Cc1ccc2ccccc2c1`: the growth was -46.1% (active).
